Experimental data taken from PubChem BioAssay (EPA / NIEHS).
Inconclusive results are not listed. Activity calls are given as the source filed them. How the source made its calls, unless noted: active means hit-call score of the fitted dose curve at least 0.9, where 1 is the maximum; inconclusive means response in the unintended direction; inactive means score below 0.9.

Columns and labels:
[1] = ATG_TCF_b_cat_CIS: Attagene CIS-FACTORIAL HepG2 Assay for human T-Cell-Factor with beta-catenin (TCF/b-cat) (AID 2282965; active means hit-call score of the fitted dose curve at least 0.9, where 1 is the maximum; inactive means score below 0.9); conditions: HepG2 TCF/beta-catenin cis-reporter transcription, actives raise or lower the signal
In short: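 Endogenous TCF/LEF activity read as reporter transcript level via RT-PCR and capillary electrophoresis fluorescence in transfected HepG2, 24 h exposure; gain or loss of signal fitted against DMSO controls.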

[2] = ATG_TAL_CIS: Attagene CIS-FACTORIAL HepG2 Assay for human TAL Basal Promoter (AID 2282966; active means hit-call score of the fitted dose curve at least 0.9, where 1 is the maximum; inactive means score below 0.9;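 further: background control endpoint measuring basal TAL promoter reporter mRNA not a specific factor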); conditions: HepG2 Attagene cis-factorial TAL promoter reporter; actives raise or lower the signal
In short: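 Transiently transfected HepG2 (cis-regulated reporter units), 24 h treatment, mRNA read by fluorescent CE after RT-PCR; bidirectional fit, DMSO baseline.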

[3] = ATG_VDRE_CIS: Attagene CIS-FACTORIAL HepG2 Assay for human Vitamin D Receptor Element (VDRE) (AID 2282968; active means hit-call score of the fitted dose curve at least 0.9, where 1 is the maximum; inactive means score below 0.9); conditions: HepG2 VDRE cis-reporter transcription, actives raise or lower the signal
In short: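 Measures endogenous factor activity through cis-element-driven reporter transcripts in transiently transfected HepG2. Cells are treated 24 h; reporter mRNA is quantified by RT-PCR and capillary electrophoresis; fitting is bidirectional.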

[4] = molecular target: Estrogen receptor (Homo sapiens) (UniProt P03372); experiment: ATG_ERa_TRANS: Attagene TRANS-FACTORIAL HepG2 Assay for human Estrogen Receptor alpha (ERa) (AID 2282970); conditions: HepG2 Attagene TRANS ERa GAL4 reporter, mRNA
In short: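 One of 30 multiplexed endpoints from a HepG2 TRANS system, this one reports ERa-Gal4-driven reporter mRNA. Transcripts were quantified 24 hours post-dosing by fluorescent RT-PCR and capillary electrophoresis, with activity scored as induction over DMSO.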

[5] = molecular target: X-box-binding protein 1 (Homo sapiens) (UniProt P17861); experiment: ATG_Xbp1_CIS: Attagene CIS-FACTORIAL HepG2 Assay for human X-box Binding Protein 1 (XBP1) (AID 2282972; active means hit-call score of the fitted dose curve at least 0.9, where 1 is the maximum; inactive means score below 0.9); conditions: HepG2 XBP1 cis-element reporter, Attagene multiplex; actives raise or lower the signal
In short: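 Reporter transcripts were quantified by RT-PCR with fluorescent primer extension and capillary electrophoresis after 24 h chemical exposure. Cells: transiently transfected HepG2 carrying cis-regulated reporter constructs; data fitted bidirectionally relative to DMSO.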

[6] = molecular target: Oxysterols receptor LXR-beta (Homo sapiens) (UniProt P55055); experiment: ATG_LXRb_TRANS: Attagene TRANS-FACTORIAL HepG2 Assay for human Liver X Receptor beta (LXRb) (AID 2282981); conditions: HepG2 Attagene TRANS GAL4-LXRb reporter, mRNA
In short: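 After 24 h of chemical treatment, transfected HepG2 cells yield total RNA; reporter cDNA is PCR-amplified, FAM-labelled, HpaI-cut and run on capillary electrophoresis. Signal reflects chimeric LXRb-Gal4 activity on GAL4-UAS reporters.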

[7] = ATG_M_06_TRANS: Attagene TRANS-FACTORIAL HepG2 Assay for M06 Transcription Factor (Internal Marker) (AID 2282983); conditions: HepG2 Attagene TRANS M06 internal marker reporter
In short: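 In this multiplexed HepG2 system, compounds are incubated 24 h with cells carrying GAL4-UAS reporter units. Reporter RNA is amplified and resolved by capillary electrophoresis, and induction is scored against DMSO.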

[8] = molecular target: Nuclear receptor subfamily 1 group I member 3 (Homo sapiens) (UniProt Q14994); experiment: ATG_CAR_TRANS: Attagene TRANS-FACTORIAL HepG2 Assay for human Constitutive Androstane Receptor (CAR) (AID 2282969); conditions: HepG2 Attagene TRANS-FACTORIAL CAR reporter;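 further: activators raise reporter mRNA above DMSO so AC50 marks induction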
In short: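 Signal is reporter mRNA induction relative to DMSO, measured 24 h after dosing by RT-PCR with fluorescent primer extension and capillary electrophoresis. Human HepG2 liver cells carried transiently transfected chimeric NR-Gal4/GAL4-UAS reporter constructs.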

[9] = ATG_M_19_TRANS: Attagene TRANS-FACTORIAL HepG2 Assay for M19 Transcription Factor (Internal Marker) (AID 2282974); conditions: HepG2 Attagene TRANS-FACTORIAL M19 internal marker reporter
In short: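 Gain-of-signal in reporter mRNA, relative to DMSO, was scored from capillary electrophoresis fluorescence. HepG2 cells carried transiently transfected multiple reporter transcription units and were incubated with test chemicals for 24 h.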

[10] = ATG_GAL4_TRANS: Attagene TRANS-FACTORIAL HepG2 Assay for GAL4 (Internal Marker) (AID 2282976); conditions: HepG2 Attagene TRANS GAL4 internal marker reporter
In short: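 HepG2 cells transiently transfected with multiplexed GAL4-UAS reporter constructs were dosed for 24 h. Reporter mRNA was measured by RT-PCR, 6-FAM primer extension, HpaI digestion and capillary electrophoresis, and gain of signal was fitted relative to DMSO.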

[11] = molecular target: Bile acid receptor (Homo sapiens) (UniProt Q96RI1); experiment: ATG_FXR_TRANS: Attagene TRANS-FACTORIAL HepG2 Assay for Farnesoid X Receptor (FXR) (AID 2282979); conditions: HepG2 Attagene TRANS FXR-GAL4 reporter transcription;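 further: hits raise reporter mRNA above DMSO so AC50 marks FXR activation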
In short: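 HepG2 cells transiently transfected with reporter constructs in which a chimeric FXR-GAL4 protein drives a GAL4-UAS reporter; 24 h compound exposure. Reporter mRNA measured by RT-PCR, FAM labelling, HpaI digestion and capillary electrophoresis; gain-of-signal versus DMSO.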

[12] = molecular target: Transcriptional activator Myb (Homo sapiens) (UniProt P10242); experiment: ATG_Myb_CIS: Attagene CIS-FACTORIAL HepG2 Assay for human Myeloblastosis (Myb) Proto-Oncogene Transcription Factor (AID 2282986; active means hit-call score of the fitted dose curve at least 0.9, where 1 is the maximum; inactive means score below 0.9); conditions: HepG2 Attagene CIS-FACTORIAL Myb reporter transcription; actives raise or lower the signal
In short: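 Multiplexed cis-reporter system in HepG2: transient transfection, 24 h treatment, mRNA readout by RT-PCR and capillary electrophoresis. Both increases and decreases are scored versus DMSO negative control.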

[13] = molecular target: Steroid hormone receptor ERR1 (Homo sapiens) (UniProt P11474); experiment: ATG_ERRa_TRANS: Attagene TRANS-FACTORIAL HepG2 Assay for human Estrogen-Related Receptor alpha (ERRa) (AID 2282971); conditions: HepG2 Attagene TRANS reporter, ERRa transactivation
In short: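 HepG2 cells transiently transfected with multiplexed GAL4-UAS reporter units reading chimeric ERRa-Gal4 activity; 24 h compound exposure. Reporter mRNA measured by RT-PCR, 6-FAM labelling, HpaI digest and capillary electrophoresis; gain of signal fitted versus DMSO baseline.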

[14] = molecular target: Estrogen-related receptor gamma (Homo sapiens) (UniProt P62508); experiment: ATG_ERRg_TRANS: Attagene TRANS-FACTORIAL HepG2 Assay for human Estrogen-Related Receptor gamma (ERRg) (AID 2282977); conditions: HepG2 Attagene TRANS reporter, ERRg transactivation;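 further: hits increase reporter signal over DMSO so potencies reflect activators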
In short: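 Exogenous NR-Gal4 chimera activity was assessed in HepG2 cells bearing transfected GAL4-UAS reporters. After 24 h dosing, total RNA underwent RT-PCR, fluorescent primer extension and HpaI digestion before capillary electrophoresis, with gain of signal scored against DMSO.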

[15] = molecular target: Oxysterols receptor LXR-alpha (Homo sapiens) (UniProt Q13133); experiment: ATG_LXRa_TRANS: Attagene TRANS-FACTORIAL HepG2 Assay for human Liver X Receptor alpha (LXRa) (AID 2282980); conditions: HepG2 Attagene TRANS reporter, LXRa transactivation
In short: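 HepG2 cells were transiently transfected with multiplexed reporter units driven by chimeric LXRa–GAL4 fusion proteins, then dosed for 24 h. Reporter mRNA was quantified by RT-PCR, fluorescent labelling and capillary electrophoresis; gain of signal fitted against DMSO baseline.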

[16] = ATG_TGFb_CIS: Attagene CIS-FACTORIAL HepG2 Assay for human Transforming Growth Factor (TGF) (AID 2282967; active means hit-call score of the fitted dose curve at least 0.9, where 1 is the maximum; inactive means score below 0.9); conditions: HepG2 Attagene CIS TGFb reporter, mRNA transcription; actives raise or lower the signal
In short: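 Transient MRTU transfection of HepG2 (FuGene 6). Dose 24 h. TriZol RNA, oligo(dT) RT, PCR, 6-FAM primer extension, HpaI cut, CE. Bidirectional fit, DMSO = baseline.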

[17] = molecular target: Glucocorticoid receptor (Homo sapiens) (UniProt P04150); experiment: ATG_GR_TRANS: Attagene TRANS-FACTORIAL HepG2 Assay for human Glucocorticoid Receptor (GR) (AID 2282978); conditions: HepG2 Attagene TRANS GR reporter, mRNA transcription;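 further: activators score as hits since higher reporter transcript over DMSO is fitted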
In short: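 HepG2 transient transfection, multiple reporter units, GAL4-UAS under NR-GAL4 chimera control. 24 h treatment. Reporter mRNA by RT-PCR/CE fluorescence, DMSO as negative control.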

[18] = molecular target: Hepatocyte nuclear factor 4-alpha (Homo sapiens) (UniProt P41235); experiment: ATG_HNF4a_TRANS: Attagene TRANS-FACTORIAL HepG2 Assay for human Hepatocyte Nuclear Factor 4 alpha (HNF4a) (AID 2282982); conditions: HepG2 HNF4a transactivation reporter, mRNA readout
In short: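 Multiplexed reporter assay: transfected HepG2, 24 h exposure, total RNA → oligo(dT) RT → PCR → 6-FAM extension → HpaI digest → CE fluorescence. DMSO = negative control.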

[19] = molecular target: Nuclear receptor subfamily 4 group A member 2 (Homo sapiens) (UniProt P43354); experiment: ATG_NURR1_TRANS: Attagene TRANS-FACTORIAL HepG2 Assay for human Nuclear Receptor Related Protein 1 (NURR1) (AID 2282985); conditions: HepG2 Attagene TRANS reporter, mRNA readout
In short: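 Measures transcriptional activation by an exogenous NR-Gal4 chimera in transfected HepG2 liver cells. After 24 h, reporter RNA is reverse-transcribed, amplified and resolved by capillary electrophoresis; DMSO defines baseline.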

[20] = ATG_M_32_TRANS: Attagene TRANS-FACTORIAL HepG2 Assay for M32 Transcription Factor (Internal Marker) (AID 2282984); conditions: HepG2 Attagene TRANS M32 internal marker reporter;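 further: transcript level of a background control reporter unit measured by RT-PCR and capillary electrophoresis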
In short: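 Cell-based TRANS-format assay in HepG2: exogenous chimeric GAL4 reporter units transiently expressed, compounds applied 24 h. Reporter mRNA detected by RT-PCR plus capillary electrophoresis; this readout is an internal background marker.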

Measured: AC50

Sequence of Oxysterols receptor LXR-alpha (Homo sapiens) (Q13133 whole entry, looked up, the tested form may be a part): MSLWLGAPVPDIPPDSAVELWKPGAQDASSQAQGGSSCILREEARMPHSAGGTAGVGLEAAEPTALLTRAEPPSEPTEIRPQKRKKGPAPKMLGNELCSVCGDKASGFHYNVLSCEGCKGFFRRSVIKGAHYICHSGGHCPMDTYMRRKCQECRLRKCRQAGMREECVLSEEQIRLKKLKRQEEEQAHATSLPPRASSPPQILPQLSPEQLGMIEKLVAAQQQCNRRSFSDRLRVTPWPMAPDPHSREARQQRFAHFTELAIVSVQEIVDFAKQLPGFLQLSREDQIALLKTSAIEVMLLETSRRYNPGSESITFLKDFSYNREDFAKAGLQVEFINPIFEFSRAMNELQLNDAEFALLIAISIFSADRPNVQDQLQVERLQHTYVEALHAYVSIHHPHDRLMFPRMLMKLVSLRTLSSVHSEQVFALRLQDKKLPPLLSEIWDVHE
Sequence of Hepatocyte nuclear factor 4-alpha (Homo sapiens) (P41235 whole entry, looked up): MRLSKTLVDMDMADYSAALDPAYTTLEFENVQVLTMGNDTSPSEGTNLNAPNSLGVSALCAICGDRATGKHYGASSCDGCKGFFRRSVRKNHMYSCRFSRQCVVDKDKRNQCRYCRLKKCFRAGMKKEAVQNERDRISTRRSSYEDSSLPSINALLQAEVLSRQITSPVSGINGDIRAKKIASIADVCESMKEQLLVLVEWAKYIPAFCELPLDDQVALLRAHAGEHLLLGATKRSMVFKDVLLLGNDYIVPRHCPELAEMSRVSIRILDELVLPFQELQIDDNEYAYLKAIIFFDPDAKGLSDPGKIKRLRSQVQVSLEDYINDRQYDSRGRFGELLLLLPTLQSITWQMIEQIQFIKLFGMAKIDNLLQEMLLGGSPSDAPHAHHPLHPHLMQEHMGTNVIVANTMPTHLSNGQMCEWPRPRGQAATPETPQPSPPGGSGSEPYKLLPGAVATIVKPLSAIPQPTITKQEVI
Sequence of Nuclear receptor subfamily 4 group A member 2 (Homo sapiens) (P43354 whole entry, looked up, the tested form may be a part): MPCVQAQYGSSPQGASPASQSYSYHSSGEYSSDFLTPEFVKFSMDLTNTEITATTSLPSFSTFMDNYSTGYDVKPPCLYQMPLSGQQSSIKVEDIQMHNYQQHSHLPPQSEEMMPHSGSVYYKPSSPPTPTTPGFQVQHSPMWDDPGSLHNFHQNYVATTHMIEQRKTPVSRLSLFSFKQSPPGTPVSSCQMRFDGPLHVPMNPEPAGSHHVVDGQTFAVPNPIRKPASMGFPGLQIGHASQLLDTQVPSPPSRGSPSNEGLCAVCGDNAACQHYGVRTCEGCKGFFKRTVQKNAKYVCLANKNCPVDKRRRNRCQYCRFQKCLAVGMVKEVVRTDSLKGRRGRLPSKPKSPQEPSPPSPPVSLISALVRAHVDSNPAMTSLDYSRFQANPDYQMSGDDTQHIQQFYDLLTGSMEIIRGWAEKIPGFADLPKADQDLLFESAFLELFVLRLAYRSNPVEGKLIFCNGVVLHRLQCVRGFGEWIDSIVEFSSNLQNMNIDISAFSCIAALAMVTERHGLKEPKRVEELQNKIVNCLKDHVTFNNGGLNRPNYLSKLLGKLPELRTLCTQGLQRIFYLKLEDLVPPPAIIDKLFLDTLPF
Sequence of Estrogen receptor (Homo sapiens) (P03372 whole entry, looked up, the tested form may be a part): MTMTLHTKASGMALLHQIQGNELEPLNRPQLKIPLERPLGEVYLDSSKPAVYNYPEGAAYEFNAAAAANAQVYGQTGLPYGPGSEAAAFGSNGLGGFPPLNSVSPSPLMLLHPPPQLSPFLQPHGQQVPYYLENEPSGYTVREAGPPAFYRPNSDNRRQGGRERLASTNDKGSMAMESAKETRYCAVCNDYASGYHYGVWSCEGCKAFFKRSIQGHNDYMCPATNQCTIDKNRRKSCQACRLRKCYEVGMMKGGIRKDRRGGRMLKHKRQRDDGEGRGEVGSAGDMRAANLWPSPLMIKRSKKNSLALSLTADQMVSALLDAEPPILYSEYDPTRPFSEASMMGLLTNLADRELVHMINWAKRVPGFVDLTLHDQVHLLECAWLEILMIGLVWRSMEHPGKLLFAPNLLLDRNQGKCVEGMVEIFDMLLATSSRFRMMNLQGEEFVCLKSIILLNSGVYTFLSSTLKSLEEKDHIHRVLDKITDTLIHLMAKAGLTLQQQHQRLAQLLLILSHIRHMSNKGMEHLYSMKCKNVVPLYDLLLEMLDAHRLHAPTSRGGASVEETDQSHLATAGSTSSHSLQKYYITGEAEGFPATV
Sequence of X-box-binding protein 1 (Homo sapiens) (P17861 whole entry, looked up): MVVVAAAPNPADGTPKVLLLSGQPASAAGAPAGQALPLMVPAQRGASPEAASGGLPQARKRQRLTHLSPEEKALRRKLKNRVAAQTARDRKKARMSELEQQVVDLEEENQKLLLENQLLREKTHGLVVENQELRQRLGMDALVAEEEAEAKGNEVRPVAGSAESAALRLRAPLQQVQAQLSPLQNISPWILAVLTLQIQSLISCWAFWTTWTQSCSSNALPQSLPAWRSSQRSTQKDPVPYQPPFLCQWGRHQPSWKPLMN
Sequence of Bile acid receptor (Homo sapiens) (Q96RI1 whole entry, looked up, the tested form may be a part): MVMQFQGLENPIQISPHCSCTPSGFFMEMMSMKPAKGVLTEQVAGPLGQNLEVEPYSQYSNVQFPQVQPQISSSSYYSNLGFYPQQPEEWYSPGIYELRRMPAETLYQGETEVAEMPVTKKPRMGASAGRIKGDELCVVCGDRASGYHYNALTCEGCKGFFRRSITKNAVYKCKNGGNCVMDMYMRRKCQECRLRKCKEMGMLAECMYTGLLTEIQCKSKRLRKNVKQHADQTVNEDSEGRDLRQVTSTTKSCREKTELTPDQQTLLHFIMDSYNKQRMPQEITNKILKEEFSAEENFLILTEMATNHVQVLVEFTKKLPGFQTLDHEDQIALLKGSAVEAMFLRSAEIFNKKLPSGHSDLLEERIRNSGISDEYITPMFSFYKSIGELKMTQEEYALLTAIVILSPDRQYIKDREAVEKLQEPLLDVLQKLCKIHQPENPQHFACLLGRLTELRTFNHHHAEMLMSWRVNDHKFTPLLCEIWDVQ
Sequence of Estrogen-related receptor gamma (Homo sapiens) (P62508 whole entry, looked up, the tested form may be a part): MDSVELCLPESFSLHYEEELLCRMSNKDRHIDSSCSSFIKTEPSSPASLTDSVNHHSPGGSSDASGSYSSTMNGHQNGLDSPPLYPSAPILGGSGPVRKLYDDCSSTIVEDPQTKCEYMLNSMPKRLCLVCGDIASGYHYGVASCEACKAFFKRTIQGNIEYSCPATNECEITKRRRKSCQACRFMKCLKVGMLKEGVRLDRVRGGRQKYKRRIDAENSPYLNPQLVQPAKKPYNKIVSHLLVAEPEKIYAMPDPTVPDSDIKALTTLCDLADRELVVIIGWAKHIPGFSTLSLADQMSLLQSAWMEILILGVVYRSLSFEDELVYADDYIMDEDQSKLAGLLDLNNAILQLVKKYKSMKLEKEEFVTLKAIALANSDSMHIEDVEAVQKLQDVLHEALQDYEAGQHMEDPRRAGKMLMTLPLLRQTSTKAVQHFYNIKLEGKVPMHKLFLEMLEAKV
Sequence of Oxysterols receptor LXR-beta (Homo sapiens) (P55055 whole entry, looked up, the tested form may be a part): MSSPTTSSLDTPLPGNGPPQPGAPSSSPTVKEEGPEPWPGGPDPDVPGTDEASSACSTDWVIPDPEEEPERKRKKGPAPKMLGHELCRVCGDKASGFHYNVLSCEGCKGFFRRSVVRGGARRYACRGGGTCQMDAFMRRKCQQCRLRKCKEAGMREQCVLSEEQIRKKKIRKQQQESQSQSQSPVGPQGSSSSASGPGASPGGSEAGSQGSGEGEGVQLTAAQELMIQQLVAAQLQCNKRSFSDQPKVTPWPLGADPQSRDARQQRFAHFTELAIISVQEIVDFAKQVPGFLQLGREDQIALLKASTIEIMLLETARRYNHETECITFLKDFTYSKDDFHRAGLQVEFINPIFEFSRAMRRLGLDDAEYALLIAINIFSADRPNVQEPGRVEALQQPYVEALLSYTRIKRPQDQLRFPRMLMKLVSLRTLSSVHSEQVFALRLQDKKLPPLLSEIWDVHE
Sequence of Transcriptional activator Myb (Homo sapiens) (P10242 whole entry, looked up): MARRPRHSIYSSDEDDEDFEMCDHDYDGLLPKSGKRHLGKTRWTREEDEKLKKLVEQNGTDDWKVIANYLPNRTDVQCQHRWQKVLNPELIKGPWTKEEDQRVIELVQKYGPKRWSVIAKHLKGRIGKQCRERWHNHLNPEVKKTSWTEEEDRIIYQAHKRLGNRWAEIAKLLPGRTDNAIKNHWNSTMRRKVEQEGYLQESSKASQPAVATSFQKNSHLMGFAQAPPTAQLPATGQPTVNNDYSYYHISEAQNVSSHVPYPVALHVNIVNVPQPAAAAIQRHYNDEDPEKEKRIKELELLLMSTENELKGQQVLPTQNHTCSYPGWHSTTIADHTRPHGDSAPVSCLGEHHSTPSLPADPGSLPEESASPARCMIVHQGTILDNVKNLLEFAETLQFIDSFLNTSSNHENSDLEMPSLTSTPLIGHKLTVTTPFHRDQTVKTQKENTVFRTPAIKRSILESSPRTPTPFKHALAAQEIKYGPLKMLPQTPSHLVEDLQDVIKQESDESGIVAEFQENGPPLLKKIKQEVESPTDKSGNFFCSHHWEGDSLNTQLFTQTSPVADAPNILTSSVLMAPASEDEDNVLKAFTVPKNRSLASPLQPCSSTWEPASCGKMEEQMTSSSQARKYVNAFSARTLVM
Sequence of Steroid hormone receptor ERR1 (Homo sapiens) (P11474 whole entry, looked up, the tested form may be a part): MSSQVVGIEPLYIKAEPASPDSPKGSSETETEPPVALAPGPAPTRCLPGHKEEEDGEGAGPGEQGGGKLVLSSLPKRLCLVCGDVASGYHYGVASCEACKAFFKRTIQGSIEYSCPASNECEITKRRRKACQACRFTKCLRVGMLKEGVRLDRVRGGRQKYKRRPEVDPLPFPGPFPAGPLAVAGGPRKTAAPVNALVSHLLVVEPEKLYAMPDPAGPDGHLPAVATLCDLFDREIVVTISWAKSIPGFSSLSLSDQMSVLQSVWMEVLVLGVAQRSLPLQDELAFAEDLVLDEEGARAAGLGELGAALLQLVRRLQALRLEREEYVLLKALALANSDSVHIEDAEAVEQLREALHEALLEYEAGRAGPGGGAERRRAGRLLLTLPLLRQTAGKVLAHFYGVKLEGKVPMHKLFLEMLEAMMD

C[C@]12C=CC(=O)C=C1CC[C@@H]1[C@@H]2C(=O)C[C@@]2(C)[C@H]1CC[C@]2(O)C(=O)CO
active: [4] 58.3 µM
inactive: [1] | [2] | [3] | [5] | [6] | [7]

COc1cc(C=O)ccc1O
inactive: [1] | [2] | [3] | [8] | [5] | [9] | [10] | [11] | [12]

COc1cccc2c1C(=O)c1c(O)c3c(c(O)c1C2=O)C[C@@](O)(C(=O)CO)C[C@@H]3O[C@H]1C[C@H](N)[C@H](O)[C@H](C)O1
active: [1] 1.26 µM | [3] 0.318 µM | [5] 0.0821 µM
inactive: [2] | [13] | [9] | [14] | [15] | [6]

Cc1ccccc1Cl
inactive: [1] | [2] | [3] | [4] | [5] | [11] | [15] | [6] | [7] | [12]

Nc1nc(N)c2nc(CNc3ccc(C(=O)N[C@@H](CCC(=O)O)C(=O)O)cc3)cnc2n1
active: [1] 116 µM
not listed: [3] | [4] | [8] | [9] | [10] | [13] | [15] | [20]
inactive: all other assays above

Cc1ccc2ncccc2c1
inactive: [1] | [2] | [16] | [5] | [9] | [14] | [17] | [7]

CCCCCCCCCCC
inactive: [1] | [2] | [16] | [13] | [5] | [9] | [10] | [17] | [18] | [7]

CCCCN(CCCC)CCCC
inactive: [1] | [2] | [16] | [4] | [5] | [18] | [7] | [20] | [19]

CCCCCCCCCCCCCCCC
inactive: [1] | [2] | [16] | [5] | [14] | [15] | [6] | [18] | [7] | [20] | [12]

Oc1ccc2c(c1)OC[C@@H](N1CCC(O)(c3ccc(F)cc3)CC1)[C@H]2O
inactive: [1] | [2] | [8] | [5] | [18] | [7] | [19]
active: [3] 30.1 µM | [4] 6.61 µM

C1CCC(SSC2CCCCC2)CC1
inactive: [1] | [2] | [16] | [5] | [15] | [6] | [7] | [12]
active: [4] 27.4 µM
